High-throughput results from PubChem.
RGS4 inhibitor: human RGS4 inhibition | P49798 | Transcreener GDP fluorescence polarization, RGS4-accelerated GTP hydrolysis | Potency, µM (series often up to 114 µM), most hits filed as inhibitors | hit rate 0.039% among 390,000 | AID 504845; further: nearly all actives have a fitted effect of over 75% in size
Target sequence (P49798 whole entry, looked up): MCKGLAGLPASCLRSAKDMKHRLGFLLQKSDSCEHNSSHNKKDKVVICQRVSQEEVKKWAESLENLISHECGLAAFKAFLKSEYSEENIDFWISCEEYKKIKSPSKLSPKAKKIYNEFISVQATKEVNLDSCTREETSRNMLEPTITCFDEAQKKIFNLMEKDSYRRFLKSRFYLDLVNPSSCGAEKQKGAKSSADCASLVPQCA
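MLSMR compounds (23 nl, pin-transferred) preincubated 10 min at room temperature with a 500nM (2x) first reagent, then RGS4 at 900nM (2x) plus Transcreener GDP mix added; fluorescence polarization (620/688 nm) read before and after 90 min at 30 °C.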
KB-V1 cytotox: KB-V1 MDR subline cytotoxicity. hit rate 3.4% among 400,000. KB-V1 MDR cells viability, CellTiter-Glo, 72 h. Potency, µM (series often up to 46.1 µM), usual class: cytotoxic; further: nearly all actives have a fitted effect of over 60% in size
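KB-V1, DMEM (no phenol red) + 10% FBS; cpd pin-transferred, titration series; 72 h, 37 degrees C; CellTiter-Glo, luminescence. Data normalized, curve-fit.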
MCF10A rerep: induces DNA re-replication in MCF 10a normal breast cells; MCF 10A DNA re-replication, Hoechst nuclear intensity, 48 h; Potency, µM (top dose mostly 46.1 µM), most hits filed as activators; hit rate 2.9% among 350,000; AID 624296; further: nearly all actives have a fitted effect of over 50% in size
PTAP TSG101 blk: blocks PTAP/TSG101 interaction to inhibit HIV-1 budding | Fluorescence polarization, FITC-PTAP peptide / Tsg101 binding | Potency, µM (doses to about 115 µM), actives largely listed as inhibitors | 340,000 tested, under 10 active | AID 493005; active means well fitted inhibition curve with a large enough effect in the main read-out, with a control signal flat, not every such curve was filed as active; inconclusive means small, poorly fitted or top-dose-only effect, or effect the other way, or a change in a side signal; inactive means no such curve, though single readings can be large or run the other way
Target sequence (Q99816 whole entry, looked up): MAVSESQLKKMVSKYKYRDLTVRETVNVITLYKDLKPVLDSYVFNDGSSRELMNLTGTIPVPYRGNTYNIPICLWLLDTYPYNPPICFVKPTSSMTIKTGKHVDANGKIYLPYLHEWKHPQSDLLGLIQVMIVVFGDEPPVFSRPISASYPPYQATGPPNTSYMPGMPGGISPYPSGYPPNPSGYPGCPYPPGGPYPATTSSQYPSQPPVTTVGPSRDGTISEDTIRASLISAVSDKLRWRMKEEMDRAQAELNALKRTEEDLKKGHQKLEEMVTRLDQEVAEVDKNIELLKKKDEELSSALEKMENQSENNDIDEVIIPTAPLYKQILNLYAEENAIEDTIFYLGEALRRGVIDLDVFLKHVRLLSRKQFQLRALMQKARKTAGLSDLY
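Tsg101 binding domain (10 uM final) was mixed with compound and a FITC-labeled PTAP peptide (50 nM final) in HEPES pH 7.5 buffer with NaCl, Tween 20, EDTA and TCEP; fluorescence polarization was read after 20 min at r.t.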
KB-3-1 cytotox: kills parental KB-3-1 adenocarcinoma cells; Potency, µM (highest dose often 46.1 µM), most hits filed as cytotoxic; hit rate 1.4% among 400,000; KB-3-1 viability, CellTiter-Glo ATP luminescence, 72 h; further: nearly all actives have a fitted effect of over 60% in size
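Parental KB-3-1 adenocarcinoma cells in phenol-red-free DMEM with 10% FBS were pin-treated with compounds at several concentrations, incubated 72 h at 37 °C, and viability read by CellTiter-Glo luminescence; concentration-effect curves were fitted after normalization.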
SW480 rereplic: DNA re-replication induction in SW480 cells. SW480 DNA re-replication, Hoechst DNA content imaging, 48 h. Potency, µM (series often up to 46.1 µM), most hits filed as activators. hit rate 1.8% among 340,000. AID 624297; further: nearly all actives have a fitted effect of over 55% in size
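Readout is total intensity of Hoechst-stained nuclei, excited at 405 nm and collected at 500-530 nm. Compound treatment lasted 48 hr at 37 C in 5% CO2 before staining.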
A number is an active result; [ ] = another dose, or the depositor's remark. Sampled rows, rich in hits. Any-hit rate of the full collection: about 6.6%. Unless noted, the call rests on the fitted dose curve; in most records, active means well fitted curve in the direction sought with a large enough effect; inconclusive means small, poorly fitted or top-dose-only effect, or another doubt; inactive means no such curve, though single readings can be large; an effect the other way counts as inactive or inconclusive.

What do the screens show for `Cc1cc(C(=O)Nc2ccccc2N2CCOCC2)ccc1[N+](=O)[O-]`?
RGS4 inhibitor: inactive; KB-V1 cytotox: inconclusive; MCF10A rerep: inactive; PTAP TSG101 blk: inactive; KB-3-1 cytotox: inactive; SW480 rereplic: inactive

Results for CCOc1ccc(NCC(=O)Nc2ccc(Cl)cc2C)cc1 ?
RGS4 inhibitor: inactive; KB-V1 cytotox: inconclusive; MCF10A rerep: inconclusive; PTAP TSG101 blk: inactive; KB-3-1 cytotox: inactive; SW480 rereplic: inconclusive

What do the screens show for `O=C(NCCc1ccc(Cl)cc1)C1CCC(=O)N1Cc1ccccc1Cl` (stereo unspecified)?
RGS4 inhibitor: inactive; KB-V1 cytotox: 23µM; MCF10A rerep: inactive; PTAP TSG101 blk: inactive; KB-3-1 cytotox: inactive; SW480 rereplic: inactive

Results for COc1ccc(Nc2nc3ccccc3n3cnnc23)cc1 ?
RGS4 inhibitor: inactive; KB-V1 cytotox: 13µM; MCF10A rerep: inconclusive; KB-3-1 cytotox: inactive; SW480 rereplic: inactive

How did COC(=O)CSc1[nH]c2ccc(Br)cc2c1[N+](=O)[O-] do in these assays?
RGS4 inhibitor: inactive; KB-V1 cytotox: inactive; MCF10A rerep: 11.6µM; PTAP TSG101 blk: inactive; KB-3-1 cytotox: inactive; SW480 rereplic: inactive

Results for O=C(CSc1nnc(SCc2cccc3ccccc23)s1)Nc1ccc(C(=O)O)cc1 ?
RGS4 inhibitor: inconclusive; KB-V1 cytotox: inactive; MCF10A rerep: inactive; PTAP TSG101 blk: inactive; KB-3-1 cytotox: inactive; SW480 rereplic: inactive

What do the screens show for `CC1CCN(Cc2c(C(=O)N/N=C/c3cc(Cl)ccc3O)nnn2-c2nonc2N)CC1`?
RGS4 inhibitor: inactive; KB-V1 cytotox: inconclusive; MCF10A rerep: inactive; PTAP TSG101 blk: inactive; KB-3-1 cytotox: 2.1µM; SW480 rereplic: inactive

How did CCOC(=O)C1=C(C)N=C2SCCC(=O)N2C1c1ccc(C(=O)OC)cc1 (stereo unspecified) do in these assays?
RGS4 inhibitor: inactive[11.4 µM]; KB-V1 cytotox: inactive; MCF10A rerep: inactive; PTAP TSG101 blk: inactive; KB-3-1 cytotox: inactive; SW480 rereplic: inactive

How did CC1(C)Cc2cccc(OCC(=O)Nc3ccccc3F)c2O1 do in these assays?
RGS4 inhibitor: inactive; KB-V1 cytotox: inactive; MCF10A rerep: inactive; PTAP TSG101 blk: inactive; KB-3-1 cytotox: inactive; SW480 rereplic: inactive

How did Cc1cc(NCc2ccccc2)nc(N2CCOCC2)n1 do in these assays?
RGS4 inhibitor: inactive; KB-V1 cytotox: inactive; MCF10A rerep: inactive; PTAP TSG101 blk: inactive; KB-3-1 cytotox: inactive; SW480 rereplic: inactive

What do the screens show for `CCCCC(C(=O)NCCC(C)C)N(CCCN1CCOCC1)C(=O)c1snc(C(N)=O)c1N` (stereo unspecified)?
RGS4 inhibitor: inactive; KB-V1 cytotox: 9.2µM; MCF10A rerep: inactive; PTAP TSG101 blk: inactive; KB-3-1 cytotox: inactive; SW480 rereplic: inactive

What do the screens show for `O=C(O)c1cccc2c1C(=O)c1ccccc1C2=O`?
RGS4 inhibitor: inactive; KB-V1 cytotox: inactive; MCF10A rerep: inactive; PTAP TSG101 blk: inactive; KB-3-1 cytotox: inactive; SW480 rereplic: inactive

Results for CC(=O)NC12CC3CC(C1)CC(C(=O)N1CCN(S(=O)(=O)c4cccc(F)c4)CC1)(C3)C2 ?
RGS4 inhibitor: inactive; KB-V1 cytotox: inactive; MCF10A rerep: inactive; PTAP TSG101 blk: inactive; KB-3-1 cytotox: inactive; SW480 rereplic: inactive

How did CN1CC=C2C(C#N)=C(N)C(C#N)(C#N)C(CCc3ccccc3)C2C1 (stereo unspecified) do in these assays?
RGS4 inhibitor: inactive; KB-V1 cytotox: 18µM; MCF10A rerep: inactive; PTAP TSG101 blk: inconclusive; KB-3-1 cytotox: inactive; SW480 rereplic: inactive

How did Cc1nn(C)c(C)c1CN(C)C(=O)c1cnn2c1NC(c1ccccc1)CC2C(F)(F)F (stereo unspecified) do in these assays?
RGS4 inhibitor: inactive; KB-V1 cytotox: inconclusive; MCF10A rerep: inactive; PTAP TSG101 blk: inactive; KB-3-1 cytotox: inactive; SW480 rereplic: inactive

How did S=C(Nc1ccccc1Oc1ccccc1)Nc1cccc(Cl)c1Cl do in these assays?
RGS4 inhibitor: inactive; KB-V1 cytotox: 21µM; MCF10A rerep: inconclusive; PTAP TSG101 blk: inactive; KB-3-1 cytotox: 23µM; SW480 rereplic: inactive

Results for Cc1cc(C(=O)N/N=C/c2ccc3c(c2)OCO3)c2ccccc2n1 ?
RGS4 inhibitor: inactive; KB-V1 cytotox: inconclusive; MCF10A rerep: inconclusive; PTAP TSG101 blk: inactive; KB-3-1 cytotox: 2.6µM; SW480 rereplic: 10µM

What do the screens show for `Cn1c(COc2ccccc2)nnc1SCc1nc2ccccc2[nH]1`?
RGS4 inhibitor: inactive; KB-V1 cytotox: inconclusive; MCF10A rerep: inconclusive; PTAP TSG101 blk: inactive; KB-3-1 cytotox: inactive; SW480 rereplic: inconclusive

Results for CCOC(=O)c1ccc(NC(=S)NN2CCOCC2)cc1 ?
RGS4 inhibitor: inactive; KB-V1 cytotox: inactive; MCF10A rerep: 23.1µM; PTAP TSG101 blk: inactive; KB-3-1 cytotox: inactive; SW480 rereplic: inactive

Results for CCn1c(NCc2cc(Br)ccc2NS(=O)(=O)c2ccc(C)cc2)nc2ccccc21 ?
RGS4 inhibitor: inactive; KB-V1 cytotox: 18µM; MCF10A rerep: inactive; PTAP TSG101 blk: inactive; KB-3-1 cytotox: inconclusive; SW480 rereplic: inactive

What do the screens show for `COC(=O)c1nn(-c2ccccc2)c(=O)cc1O`?
RGS4 inhibitor: inconclusive; KB-V1 cytotox: inactive; MCF10A rerep: inactive; PTAP TSG101 blk: inactive; KB-3-1 cytotox: inactive; SW480 rereplic: inactive

What do the screens show for `CCOc1cc(/C=N/NC(=O)c2ccc(-c3csc(Nc4ccc(C)cc4)n3)cc2)ccc1OCC(=O)O`?
RGS4 inhibitor: inconclusive; KB-V1 cytotox: inactive; MCF10A rerep: inactive; PTAP TSG101 blk: inactive; KB-3-1 cytotox: inactive; SW480 rereplic: inactive

How did CCN(CC)c1ccc(/C=N/OCC(=O)N2CCCc3ccccc32)cc1 do in these assays?
RGS4 inhibitor: inactive; KB-V1 cytotox: inactive; MCF10A rerep: 16µM; PTAP TSG101 blk: inactive; KB-3-1 cytotox: inactive; SW480 rereplic: inactive

Results for CC(=O)NCCCN(Cc1ccc(Cl)c(Cl)c1)c1ccc(Br)cn1 ?
RGS4 inhibitor: inactive

What do the screens show for `CCO[C@H]1OC(C(=O)NCc2nc3ccccc3[nH]2)=C[C@@H](c2ccccc2)[C@@H]1CCCO`?
RGS4 inhibitor: inactive; KB-V1 cytotox: inactive; MCF10A rerep: inactive; PTAP TSG101 blk: inactive; KB-3-1 cytotox: inactive; SW480 rereplic: inactive

Results for CNc1nc(N)c([N+](=O)[O-])c(Nc2cccc(F)c2)n1 ?
RGS4 inhibitor: inactive; KB-V1 cytotox: inactive; MCF10A rerep: inactive; PTAP TSG101 blk: inactive; KB-3-1 cytotox: inactive; SW480 rereplic: 18µM

What do the screens show for `O=C(Nc1ccccc1C(=O)NC1CC1)c1ccc([N+](=O)[O-])o1`?
RGS4 inhibitor: inactive; KB-V1 cytotox: inconclusive; MCF10A rerep: 16µM; PTAP TSG101 blk: inactive; KB-3-1 cytotox: inactive; SW480 rereplic: 6.5µM

What do the screens show for `O=C(CSc1nnc(-c2ccc(Cl)cc2)n1CC1CCCO1)NC1CCS(=O)(=O)C1` (stereo unspecified)?
RGS4 inhibitor: inactive; KB-V1 cytotox: inactive; MCF10A rerep: 1.2µM; PTAP TSG101 blk: inactive; KB-3-1 cytotox: inactive; SW480 rereplic: inconclusive

What do the screens show for `COc1ccc(S(=O)(=O)NCc2ccccn2)cc1NC(=O)c1ccccc1`?
RGS4 inhibitor: inactive; KB-V1 cytotox: inconclusive; MCF10A rerep: 21µM; PTAP TSG101 blk: inactive; KB-3-1 cytotox: 13µM; SW480 rereplic: 9.2µM

Results for O=C(COc1ccc(C(=O)c2ccc(F)cc2)cc1)NCc1ccc(F)cc1 ?
RGS4 inhibitor: inactive; KB-V1 cytotox: 9.2µM; MCF10A rerep: 1.5µM; PTAP TSG101 blk: inactive; KB-3-1 cytotox: 4.1µM; SW480 rereplic: 15µM

How did CCc1ccccc1Nc1nn2c(=O)c3ccc(C(=O)NC(C)c4ccccc4)cc3nc2s1 (stereo unspecified) do in these assays?
RGS4 inhibitor: inactive; KB-V1 cytotox: inconclusive; KB-3-1 cytotox: inconclusive
